Molecules are shown by their SMILES. “And” between values parts separate entries of the source, which are not always exact repeats. Identical values can stand only once. Some compounds were tested as several samples or in several runs, with calls that do not always agree. The source made the active and inactive calls. How the source made its calls: active means hit-call score of the fitted dose curve at least 0.9, where 1 is the maximum; inactive means score below 0.9.

Among the data in PubChem BioAssay (EPA / NIEHS) are outcome and AC50 values, retold here.

Read-out in the assay: Pselectin, SELP (gene 6403)
Put plainly: BSK_4H_Pselectin: BioMAP Diversity Plus: 4H Assay for Pselectin Biomarker Activity (AID 2283026). The following applies: primary human endothelial cells (HUVEC); actives raise or lower the signal. On the procedure: BSK_4H is a cell-based, multiplexed-readout assay that uses umbilical vein endothelium, a human vascular primary cell, with measurements taken at 24 hours after chemical dosing in a 96-well plate.BSK_4H_Pselectin is an assay component measured in the BSK_4H assay. It measures P-Selectin antibody related to regulation of gene expression using ELISA technology.Data from the assay component BSK_4H_Pselectin was analyzed into 1 assay endpoint. This assay endpoint, BSK_4H_Pselectin, was analyzed with bidirectional fitting relative to DMSO as the negative control and baseline of activity. Using a type of binding reporter, gain or loss-of-signal activity can be used to understand changes in the signaling as they relate to the gene SELP. Furthermore, this assay endpoint can be referred to as a primary readout, because this assay has produced multiple assay endpoints where this one serves a signaling function. To generalize the intended target to other relatable targets, this assay endpoint is annotated to the cell adhesion molecules intended target family, where the subfamily is selectins.
The levels of cell surface (or secreted, indicated by the prefix "s") biomarker endpoints were measured by ELISA. Overt cytotoxicity to cells in confluent adherent cultures (all systems other than the BT system) was assessed by measuring total protein levels using sulforhodamine B (SRB) staining in parallel cultures at the time of biomarker measurements, indicated as SRB endpoints. For proliferation assays for adherent cell types, individual cell types are cultured at sub-confluence and relative cell numbers quantified by SRB staining at time points optimized for each system (48 h: 3C and CASM3C systems; 72 h: BT and HDF3CGF systems; 96 h: SAg system). SRB was performed by staining cells with 0.1% SRB after fixation with 10% TCA and reading wells at 560 nm.Viability and proliferation of PBMC (T cells) was quantified by Alamar Blue reduction for the SAg and BT systems. For PBMC viability (referred to as PBMC Cytotoxicity within the assay endpoint names), cells were plated (75,000/well in a 96-well plate) and then chemical samples added for 1 h before addition of activators, SEB and TSST-1 (20 ng/mL final concentration each). Cells were incubated for 90 h. Then, Alamar Blue (20 uL/well) (Invitrogen, Cat DAL1100) was added for 6 h, and the plates were read with a fluorescence microplate reader at 546/580 nm (excitation/emission). For PBMC proliferation, cells were plated and activated as above but incubated for only 16 h prior to addition of Alamar Blue. Plates were read after 6 h.
With `Oc1cc2ccccc2cc1O`, the outcome was inactive. Consider `O=P(O)(O)CCC(F)(F)C(F)(F)C(F)(F)C(F)(F)C(F)(F)C(F)(F)F`, for which the outcome was inactive. Still for that read-out and setting: to `COC1=CC(=O)C[C@@H](C)[C@]12Oc1c(Cl)c(OC)cc(OC)c1C2=O` belongs “inactive”.

For `CC[N+](CC)(CC)Cc1ccccc1`, the result was inactive. Same read-out and setting: in the case of `O=C1c2ccc(O)c(O)c2C(=O)c2c(O)ccc(O)c21` it was “inactive”; in that of `CCCCC=O`, “inactive”. By AC50 is commonly meant the concentration at which the activity in the assay is half-maximal. As to `OCC(F)(F)C(F)(F)C(F)(F)C(F)(F)C(F)(F)C(F)(F)C(F)(F)C(F)(F)C(F)(F)C(F)(F)C(F)(F)F`, the outcome was inactive and the AC50 was 0.275 µM (active). Turning to `Cc1ccc(N=Nc2c(O)ccc3ccccc23)c(C)c1`, the result was inactive. Take `CCCCCCCCCCCCCCC`: the outcome was inactive.

As to `OCC(CO)(CBr)CBr`, the result was inactive. On to `Cc1ccc(C(=O)c2ccccc2)cc1`, for which the AC50 is 31.2 µM (active).

For the molecule `COCN(COC)c1nc(N(COC)COC)nc(N(COC)COC)n1`, the outcome was inactive. For `CCCCCCCCCCCCCCCCCC[N+](C)(C)Cc1ccccc1`, the AC50 is 0.975 µM (active).

As to `CCOC(=O)CN[C@@H](C(=O)N1CC[C@H]1C(=O)NCc1ccc(/C(N)=N/O)cc1)C1CCCCC1`, the outcome was inactive.

Turning to `CS(=O)(=O)c1ccc([C@@H](CC2CCCC2)C(=O)Nc2cnccn2)cc1Cl`, the outcome was inactive. Same read-out and setting: in the case of `C[C@]12CC[C@@H]3c4ccc(O)cc4CC[C@H]3[C@@H]1C[C@@H](O)[C@@H]2O` it was “inactive”. For the molecule `O=C1NS(=O)(=O)c2ccccc21`, the AC50 was 5.01 µM (active) and the outcome was inactive. For `Oc1c(Cl)cc(Cl)cc1Sc1cc(Cl)cc(Cl)c1O`, the AC50 is 5.81 µM (active) and 4.28 µM (active). As for `Clc1ccc(Nc2nnc(Cc3ccncc3)c3ccccc23)cc1`, the result was inactive.

With `N=C(N)c1ccc(OCCCCCOc2ccc(C(=N)N)cc2)cc1`, the AC50 is 7.2 µM (active). For the molecule `Oc1ccc(Cc2ccccc2O)cc1`, the result was inactive. Still for that read-out and setting: to `C=CC(=C)CC/C=C(\C)CCC=C(C)C` belongs “inactive”; to `O=P(O)(O)CCC(F)(F)C(F)(F)C(F)(F)C(F)(F)C(F)(F)C(F)(F)C(F)(F)C(F)(F)F`, “inactive”. Still for that read-out and setting: in the case of `C=CC(=O)OCCC(F)(F)C(F)(F)C(F)(F)C(F)(F)C(F)(F)C(F)(F)C(F)(F)C(F)(F)F` it was “inactive”. Regarding `C=CC(C)(CCC=C(C)C)OC(C)=O` (stereo not given), the AC50 is 31 µM (active). For `Cc1[nH]nc2c1N=C(c1ccccc1Cl)c1cc([N+](=O)[O-])ccc1N2`, the concentration at half-maximal activity (AC50) was 0.639 µM (active). On the same count and under the same terms, to `NC(=NCCCCCCN=C(N)/N=C(\N)Nc1ccc(Cl)cc1)/N=C(\N)Nc1ccc(Cl)cc1` belongs 4.81 µM (active); to `O=C(O)C(F)(F)OC(F)(F)C(F)(F)OC(F)(F)C(F)(F)OC(F)(F)C(F)(F)C(F)(F)C(F)(F)F`, 48.1 µM (active) and 54.2 µM (active).

As for `O=C(CC(=O)C(F)(F)C(F)(F)C(F)(F)F)c1cccs1`, the AC50 is 19.1 µM (active) and 20.2 µM (active). The same measure, in the same setting: to `OCCN1CN(CCO)CN(CCO)C1` belongs 23.1 µM (active). With `CN(C)c1ccc(C(=C2C=CC(=[N+](C)C)C=C2)c2ccccc2)cc1`, the AC50 is 0.0138 µM (active). In the case of `O=S(=O)(O)C(F)(F)C(F)(F)C(F)(F)C(F)(F)C(F)(F)C(F)(F)C(F)(F)C(F)(F)C(F)(F)C(F)(F)F`, the outcome was inactive. Same read-out and setting: to `CCCCCCCCCCCCOS(=O)(=O)O` belongs “inactive”.

For `CC(C)(C)c1ccc(O)c(O)c1`, the AC50 was 20 µM (active). Still for that read-out and setting: to `C=COC(=O)C(C)(C)CCCCCC` belongs 32.4 µM (active).

As to `COc1cccc(O)c1`, the result was inactive.

For `CCCCCc1ccc(O)cc1`, the AC50 was 13.3 µM (active).

On to `CC1=NN(c2ccccc2)C(=O)C1`, for which the result was inactive.
